# According to PubChem BioAssay AID1159572 (Broad Institute, 2015):
# Measured potencies and affinities stand elsewhere. The source made the active and inactive calls.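 Rule for the calls: active = compounds whose fitted half-maximal growth inhibition concentration is at most twice their top tested dose; inconclusive = flat fit with 30 to 70% inhibition, or poor fit; inactive = the rest.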
# Test: P. falciparum Dd2 growth inhibitors, dose response, SYBR Green, dry powder samples, set 4 (AID 1159572)
smiles,measurement,value
COc1ccc2c3c([nH]c2c1)[C@H](CO)N(C(C)=O)CC31CCN(C(=O)Nc2c(C)noc2C)CC1,outcome,inactive
